PolyA inhibitor: inhibitors of polyadenylation in S. cerevisiae. S. cerevisiae SKY197-pL101 polyadenylation reporter, beta-gal luminescence; efflux-impaired pdr1/pdr3 knockout yeast; score 100 = 6 SD above DMSO. activity score, % at 12 µM. actives 0.02% (n = 300,000);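 active = lowest replicate activity score at least 50, where 100 means six control SD above control mean; inconclusive = lowest score under 50 but half or more replicates reach 50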;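 also: yeast exposed to compound for 9 h at 30 °C; higher score means more reporter readthrough which indicates perturbed polyadenylation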
GASC-1 inh: blocks human GASC-1 demethylase activity. Q9H3R0. GST-JMJD2C(1-420) H3K9me3 demethylation, DELFIA europium. inhibition, % at 2.35 µM. actives 0.069% (n = 330,000);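 active = more than half of a compound's replicate wells show inhibition beyond 50%, single wells judged on their own value; inconclusive = some, but no more than half, of replicates pass 50% inhibition; inactive = no replicate passes 50% inhibition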;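 also: signal counts dimethyl H3K9 product captured on neutravidin plate; 0% = median of DMSO wells and 100% = 0.3 times that DMSO median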
NALP3 yeast inh: inhibitors of NALP3 inflammasome in yeast | Yeast reconstituted NLRP3/ASC/caspase-1, beta-gal luminescence, 24 h | inhibition, % at 10 µM | actives 0.39% (n = 330,000) | AID 2825;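 active = inhibition of 50% or more; inactive = inhibition below 50%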;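 also: plate controls were induced DMSO wells for no effect and uninduced yeast grown without galactose for full effect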
HDAC3 inh: human HDAC3 inhibition; recombinant HDAC3, fluorogenic peptide/trypsin coupled, fluorescence; AID 2718; O15379; inhibition, % at 8.3 µM; actives 0.15% (n = 320,000); in the data active = inhibition above about 26%, passing the limit was not always enough; inconclusive = no clear call, values can overlap the other calls
Target sequence (O15379 whole entry, looked up): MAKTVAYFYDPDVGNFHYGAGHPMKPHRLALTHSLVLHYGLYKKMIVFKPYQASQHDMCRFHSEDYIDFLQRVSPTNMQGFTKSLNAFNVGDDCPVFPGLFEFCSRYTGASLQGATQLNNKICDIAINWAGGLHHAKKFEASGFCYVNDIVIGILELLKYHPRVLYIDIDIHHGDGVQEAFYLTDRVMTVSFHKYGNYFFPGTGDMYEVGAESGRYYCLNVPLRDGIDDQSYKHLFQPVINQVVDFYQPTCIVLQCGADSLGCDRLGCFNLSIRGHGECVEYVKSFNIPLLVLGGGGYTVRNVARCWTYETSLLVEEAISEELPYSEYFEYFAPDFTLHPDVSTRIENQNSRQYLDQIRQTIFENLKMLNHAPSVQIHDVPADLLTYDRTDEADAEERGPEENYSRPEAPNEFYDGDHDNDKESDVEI
Efflux pump mplx: antifungal efflux pump inhibition, Nile Red retention; S. cerevisiae Candida pump triplex; inhibition, % at 10 µM; actives 0.44% (n = 330,000); AID 485275;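 active = plate passing quality check with inhibition over a set limit, or well fluorescence over plate mean plus 4 SD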;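 also: Nile Red retained in pooled yeast measured as flow cytometry median fluorescence; 0% = buffer negative control and 100% = Enniatin B positive control; higher means more Nile Red kept so more efflux inhibition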
NALP1 inh: inhibitors of NALP1 inflammasome in yeast | actives 0.61% (n = 280,000) | AID 2071 | inhibition, % at 10 µM | S. cerevisiae NALP1/ASC/caspase-1 growth, X-gal OD620, 72 h; in the data active = inhibition mostly above about 24%, no sharp cut-off; inactive = mostly below about 32%
* marks the source's active call; other numbers are inactive results; ? = inconclusive; nt = no result shown. Most compounds without a hit are left out; they make up all but 1.5% or so of the library.

SMILES	PolyA inhibitor	GASC-1 inh	NALP3 yeast inh	HDAC3 inh	Efflux pump mplx	NALP1 inh
CCOc1ccc(N2C(=O)CC(N)C2=O)cc1 (centres undefined)	nt	nt	29.6	1.8	0.0	94.3*
COc1ccccc1C(CNC(=O)CCNC(=O)c1ccccc1Cl)N1CCCC1 (centres undefined)	20.1	-0.1	16.0	-1.0	-0.2	nt
CCCCn1c(=O)[nH]c(=O)c2c1nc(-c1cc(Cl)c(OC)c(OC)c1)n2C	-5.9	52.1*	11.4	-10.6	0.0	9.0
C=CCc1cc(Cl)ccc1OCCCNC(C)C	12.2	5.9	13.7	-1.3	-0.2	42.1
O=C(N/N=C/c1coc2ccccc2c1=O)c1cc(Br)c(O)c(Br)c1	15.1	-0.9	13.0	46.2*	0.1	13.4
CCOc1ccc(N2C(=O)CNC2=S)cc1	-3.2	-11.2	7.4	-16.0	-0.1	-27.7
COc1ccccc1C(=O)C1CCCN(C(=O)c2ccccc2C(C)=O)C1 (centres undefined)	-14.5	2.7	6.9	nt	nt	27.4*
CC(OC(=O)c1ccccc1NCCO)C(=O)NC1CCCCC1C (centres undefined)	22.1	-35.1	23.1	-5.1	0.0	nt
CCCn1c(SCc2nc3ccccc3s2)n[nH]c1=O	6.2	-7.3	-4.3	-4.7	0.0	32.7*
O=C(OC1CO[C@H]2O[C@@H]1[C@H](OC(=O)c1ccccc1)[C@H]2OC(=O)c1ccccc1)c1ccccc1 (some centres undefined)	-10.1	1.1	-0.2	6.7	0.1	nt
O=c1[nH]c2ccccc2cc1CN(Cc1ccco1)S(=O)(=O)c1ccccc1	-34.0	4.2	13.8	-6.7	0.0	2.5
CCn1cc(C2=NOC(C(=O)Nc3cc(OC)c(Cl)cc3OC)C2)c(C)n1 (centres undefined)	2.2	0.0	15.5	-2.7	0.0	32.9*
Cc1ccc(S(C)(=O)=NC(=O)NC(=O)c2c(F)cccc2Cl)cc1 (centres undefined)	-11.4	3.8	4.5	-2.4	0.0	4.3
O=C(CSc1nnc(-c2ccncc2)n1CC1CCCO1)NCc1ccccc1 (centres undefined)	21.0	2.7	4.4	6.6	-0.2	13.5
O=C(CSCc1ccco1)c1cccs1	-2.3	-15.8	-57.6	91.5*	0.2	-23.7
CCOc1ccccc1C(=O)N/N=C/c1coc2ccc(Cl)cc2c1=O	nt	7.4	-12.4	32.3*	0.1	-5.5
COc1ccc(-n2c(C)cc(C(=O)CCl)c2C)cc1	-20.3	-7.8	-55.3	2.4	-0.1	42.2*
Cc1cc(C)nc(NCc2ccc(Cl)cc2)n1	-2.7	68.1*	1.6	1.7	0.2	-13.3
O=C(O)c1cc([N+](=O)[O-])ccc1NCc1ccccc1	3.1	-2.0	2.7	2.7	-0.1	11.2
Cc1ccc(-c2csc3nc4cc(C(=O)NC5CCC(O)CC5)ccc4c(=O)n23)cc1 (centres undefined)	-7.4	66.6*	0.4	12.8	0.3	nt
c1cc2c(c(NCc3ccncc3)c1)CCCC2	25.3	9.6	2.8	9.3	0.0	37.9*
CCOc1ccc(/C=N/NC(=O)c2nnn(-c3nonc3N)c2-c2ccc(OCC)cc2)cc1	13.7	4.9	6.1	0.1	0.2	18.5
CCCCCCC(=O)N(O)C1CC(=O)N(c2ccc(Cl)cc2)C1=O (centres undefined)	-6.2	-5.8	14.6	62.9*	0.1	-5.9
COc1ccc(Nc2nc(-c3ccncc3)nc3ccccc23)cc1	-1.3	3.8	11.0	nt	0.0	37.1*
CCc1cc(=O)oc2cc(OC(C)=O)cc(OC(C)=O)c12	-0.9	25.2	10.2	-50.6	-0.1	27.0*
SMILES	PolyA inhibitor	GASC-1 inh	NALP3 yeast inh	HDAC3 inh	Efflux pump mplx	NALP1 inh
CSCCC(NC(=O)c1ccccc1Cl)C(=O)N1CCC1 (centres undefined)	8.3	1.6	-9.8	-2.8	0.0	nt
O=C1C(Cc2ccccc2)Nc2ncnc(N3CCCCC3)c2N1Cc1ccc(Cl)cc1 (centres undefined)	6.9	-17.1	8.9	10.5	0.2	nt
CSc1cccc(-c2nnc(NC(=O)c3cccc(N4C(=O)CCC4=O)c3)o2)c1	22.7	72.1	6.9	nt	0.1	nt
NC(=O)c1ccc(OCC(F)(F)C(F)(F)C(F)(F)C(F)(F)C(F)(F)C(F)F)cc1	2.2	13.3	21.1	30.9*	0.0	13.5
Cc1cc(N(C)NC(=S)Nc2ccccc2)nc(C)n1	9.5	13.9	2.2	4.4	0.6	10.7
O=C(C1=C[C@H](c2coc3ccccc3c2=O)C[C@H](OCc2ccc(CO)cc2)O1)N1CCN(Cc2ccc3c(c2)OCO3)CC1	-4.6	-2.7	13.2	-2.8	-0.1	20.5*
CCS(=O)(=O)N1CCC2(CC1)OCCN2S(=O)(=O)c1ccc(C)cc1	5.5	-19.5	22.2	-5.6	0.0	nt
CCc1ccc(C2NC(C(=O)O)CS2)cc1 (centres undefined)	nt	nt	nt	nt	nt	50.1*
CC1CN(S(=O)(=O)c2cccc(C(=O)N3CCC(C(N)=O)CC3)c2)CC(C)O1 (centres undefined)	nt	-3.4	13.0	-2.8	0.2	nt
c1cncc(CNc2ncnc3sccc23)c1	7.3	-6.6	3.8	-0.1	0.0	3.0
CCCc1cc(=O)[nH]c(SCC(=O)Nc2cc(S(=O)(=O)N(CC)c3ccccc3)ccc2Cl)n1	nt	30.8	-0.6	0.3	-0.4	nt
CC(=O)c1ccc(NC(=O)C2CCN(S(=O)(=O)c3cccs3)CC2)cc1	7.3	11.1	7.7	-2.9	0.1	-6.1
CCc1ccccc1-n1nnnc1SCC(=O)Nc1ccc(N2CCN(C)CC2)cc1	1.7	8.3	13.8	8.6	-0.2	19.3
CCC(=O)N1c2ccc(S(=O)(=O)N3CCN(C)CC3)cc2CC1C (centres undefined)	4.7	-10.0	3.5	-1.3	-0.1	33.6*
c1ccc(-c2nnc(OCCN3CCOCC3)c3ccccc23)cc1	-6.9	4.3	2.3	0.1	-0.1	42.3*
CC1(C)CC2(CCCN3C(=O)CSC32)CCS1 (centres undefined)	21.1	-13.0	10.4	9.7	0.2	38.0*
S=C1NC2CCCCC2N1 (centres undefined)	-16.0	0.1	5.2	-5.2	0.0	17.1
O=C1C=CCC(/C=C/c2ccccc2)O1 (centres undefined)	-7.7	7.5	25.2	-7.5	0.0	46.6*
CCn1ccnc1CN(C)Cc1c(C(=O)N2C[C@@H](C)O[C@@H](C)C2)nc2ccc(Cl)cn12	-2.7	-2.8	-0.2	2.6	-0.1	-2.8
CN1CCN(C(c2cccnc2)c2ccc3cccnc3c2O)CC1 (centres undefined)	-21.4	1.2	16.9	-3.1	0.1	18.0
CC1C(=O)N(Cc2ccc([N+](=O)[O-])cc2)c2ccccc2N1C(=O)C1CC1 (centres undefined)	-7.5	60.3*	13.2	3.9	0.3	-0.5
CN(C)CCCN(C(=O)CCS(=O)(=O)c1ccccc1)c1nc2cc3c(cc2s1)OCO3	28.4	11.5	39.9	6.6	-0.1	49.5*

From PubChem BioAssay
